# Laboratory results: article PMC7862700, “An all-to-all approach to the identification of sequence-specific readers for epigenetic DNA modifications on cytosine”
# Assays:
# Assay in all cases: DAPPL (digital affinity profiling via proximity ligation, sequencing); 10 mM Tris-HCl pH 7.5, 50 mM NaCl, 1 mM DTT, 4% glycerol, room temperature, 30 min; GST-TFs on glutathione beads, 16-mer random dsDNA library, 0.1% formaldehyde crosslink after washing; high values mean tight binding
# Details in all cases: protein: recombinant; tags: N-terminal GST; dsDNA, one strand shown
# FLI1 = target: T1, FLI1 (Homo sapiens, UniProt Q01543 1-452)
# T1 sequence: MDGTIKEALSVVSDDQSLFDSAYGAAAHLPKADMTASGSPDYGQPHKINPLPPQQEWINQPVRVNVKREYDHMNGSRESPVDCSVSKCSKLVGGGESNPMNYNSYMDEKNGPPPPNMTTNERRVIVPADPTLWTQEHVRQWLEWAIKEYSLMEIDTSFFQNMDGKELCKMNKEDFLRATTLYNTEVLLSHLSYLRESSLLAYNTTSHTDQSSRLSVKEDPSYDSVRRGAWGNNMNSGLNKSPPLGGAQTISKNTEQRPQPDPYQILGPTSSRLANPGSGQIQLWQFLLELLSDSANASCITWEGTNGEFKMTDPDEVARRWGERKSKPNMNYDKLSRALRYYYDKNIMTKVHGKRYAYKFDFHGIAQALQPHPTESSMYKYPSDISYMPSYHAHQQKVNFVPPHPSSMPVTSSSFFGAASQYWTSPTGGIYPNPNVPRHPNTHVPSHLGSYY
# In short: (§1)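 After expression in yeast as GST fusions, human transcription factors were bound to glutathione beads, DNA-barcoded and mixed with a tag-only sample. The pools were incubated with 200 nmole of a 16-mer random double-stranded DNA library in Tris/NaCl/DTT/glycerol buffer (30 min, room temperature), washed and crosslinked with 0.1% formaldehyde. Proximity ligation with BsaI/T4 ligase ran for 1 h at 37 °C, before PCR amplification and sequencing on an Illumina NextSeq500. Binding signal is a hexamer's read frequency for a factor divided by its frequency for the tag-only sample.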
# GABPA = target: T2, GABPA (Homo sapiens, UniProt Q06546 1-454)
# T2 sequence: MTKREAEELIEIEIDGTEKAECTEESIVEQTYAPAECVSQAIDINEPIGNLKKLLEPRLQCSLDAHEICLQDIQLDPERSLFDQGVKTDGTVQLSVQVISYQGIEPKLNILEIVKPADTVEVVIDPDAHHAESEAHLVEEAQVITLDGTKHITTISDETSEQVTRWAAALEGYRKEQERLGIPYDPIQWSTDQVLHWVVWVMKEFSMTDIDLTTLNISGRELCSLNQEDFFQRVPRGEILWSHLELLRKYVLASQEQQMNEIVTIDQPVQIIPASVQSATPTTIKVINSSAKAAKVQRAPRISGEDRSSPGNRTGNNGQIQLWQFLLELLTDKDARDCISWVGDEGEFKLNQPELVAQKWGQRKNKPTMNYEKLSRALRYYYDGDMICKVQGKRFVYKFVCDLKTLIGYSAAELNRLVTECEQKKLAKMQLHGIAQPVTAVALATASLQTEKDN
# In short: as §1
# ERG = target: T3, ERG (Homo sapiens, UniProt P11308 1-479)
# T3 sequence: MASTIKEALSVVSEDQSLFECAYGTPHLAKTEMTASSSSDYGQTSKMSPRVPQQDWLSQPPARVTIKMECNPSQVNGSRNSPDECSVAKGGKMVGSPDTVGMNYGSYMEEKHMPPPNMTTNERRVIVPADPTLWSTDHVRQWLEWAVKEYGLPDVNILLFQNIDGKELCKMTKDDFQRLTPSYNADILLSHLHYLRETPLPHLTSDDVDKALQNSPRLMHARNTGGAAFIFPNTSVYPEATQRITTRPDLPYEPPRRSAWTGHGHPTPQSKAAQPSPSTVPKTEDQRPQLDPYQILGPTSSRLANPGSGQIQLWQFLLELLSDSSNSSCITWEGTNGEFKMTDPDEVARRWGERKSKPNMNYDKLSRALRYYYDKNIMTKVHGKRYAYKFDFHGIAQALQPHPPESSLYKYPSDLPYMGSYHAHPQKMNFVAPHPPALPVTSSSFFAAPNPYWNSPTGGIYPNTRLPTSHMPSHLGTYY
# In short: as §1
# ELF1 = ELF1 (Homo sapiens, UniProt P32519 1-619)
# Chain of ELF1 (P32519 whole entry): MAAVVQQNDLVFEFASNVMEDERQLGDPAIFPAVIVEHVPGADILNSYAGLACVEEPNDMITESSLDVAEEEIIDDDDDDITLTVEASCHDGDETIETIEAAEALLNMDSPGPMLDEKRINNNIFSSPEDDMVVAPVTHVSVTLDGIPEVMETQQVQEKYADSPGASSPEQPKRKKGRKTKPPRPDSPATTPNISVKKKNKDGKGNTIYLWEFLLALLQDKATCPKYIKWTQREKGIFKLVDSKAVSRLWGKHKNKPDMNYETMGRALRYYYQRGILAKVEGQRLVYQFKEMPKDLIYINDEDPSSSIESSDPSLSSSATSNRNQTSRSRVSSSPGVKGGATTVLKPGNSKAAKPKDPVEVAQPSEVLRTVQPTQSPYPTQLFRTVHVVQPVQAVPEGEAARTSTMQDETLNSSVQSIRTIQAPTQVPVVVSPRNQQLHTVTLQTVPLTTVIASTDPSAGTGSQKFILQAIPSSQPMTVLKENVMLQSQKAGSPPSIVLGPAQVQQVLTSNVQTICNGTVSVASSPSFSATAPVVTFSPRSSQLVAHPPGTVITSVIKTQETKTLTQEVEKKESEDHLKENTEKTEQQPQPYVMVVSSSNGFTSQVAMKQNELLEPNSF
# In short: as §1
# EHF = target: T4, EHF (Homo sapiens, UniProt Q9NZC4 1-300)
# T4 sequence: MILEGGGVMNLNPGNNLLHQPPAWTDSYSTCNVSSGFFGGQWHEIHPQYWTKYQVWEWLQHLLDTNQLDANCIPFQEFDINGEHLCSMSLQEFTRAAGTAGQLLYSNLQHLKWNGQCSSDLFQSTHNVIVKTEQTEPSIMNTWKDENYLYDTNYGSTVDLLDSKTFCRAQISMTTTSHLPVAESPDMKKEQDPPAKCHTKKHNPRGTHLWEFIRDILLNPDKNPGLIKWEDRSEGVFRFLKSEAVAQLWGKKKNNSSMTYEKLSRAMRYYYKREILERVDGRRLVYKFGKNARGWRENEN
# In short: as §1
# SPI1 = SPI1 (Homo sapiens, UniProt P17947 1-270)
# In short: as §1
# SPIB = SPIB (Homo sapiens, UniProt Q01892 1-262)
# Chain of SPIB (Q01892 whole entry): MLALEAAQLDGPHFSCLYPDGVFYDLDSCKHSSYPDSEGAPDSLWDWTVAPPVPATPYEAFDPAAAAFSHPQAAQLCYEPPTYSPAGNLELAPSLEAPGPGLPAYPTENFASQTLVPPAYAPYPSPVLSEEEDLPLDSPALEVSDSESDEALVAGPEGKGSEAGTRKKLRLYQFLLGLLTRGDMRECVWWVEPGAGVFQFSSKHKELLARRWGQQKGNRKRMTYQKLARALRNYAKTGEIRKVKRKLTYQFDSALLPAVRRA
# In short: as §1
# ELK3 = target: T5, ELK3 (Homo sapiens, UniProt P41970 1-407)
# T5 sequence: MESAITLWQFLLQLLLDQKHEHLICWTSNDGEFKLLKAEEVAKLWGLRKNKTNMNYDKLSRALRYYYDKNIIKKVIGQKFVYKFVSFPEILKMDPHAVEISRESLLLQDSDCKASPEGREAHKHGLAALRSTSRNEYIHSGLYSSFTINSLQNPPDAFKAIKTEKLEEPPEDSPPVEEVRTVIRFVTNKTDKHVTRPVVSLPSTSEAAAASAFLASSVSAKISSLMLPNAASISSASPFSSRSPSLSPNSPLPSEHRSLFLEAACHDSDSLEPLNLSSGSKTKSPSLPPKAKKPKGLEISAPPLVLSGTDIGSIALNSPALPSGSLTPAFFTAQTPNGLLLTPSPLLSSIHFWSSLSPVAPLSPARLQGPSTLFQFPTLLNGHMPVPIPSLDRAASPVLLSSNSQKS
# In short: as §1
# ELK4 = target: T6, ELK4 (Homo sapiens, UniProt P28324-2 1-405)
# T6 sequence: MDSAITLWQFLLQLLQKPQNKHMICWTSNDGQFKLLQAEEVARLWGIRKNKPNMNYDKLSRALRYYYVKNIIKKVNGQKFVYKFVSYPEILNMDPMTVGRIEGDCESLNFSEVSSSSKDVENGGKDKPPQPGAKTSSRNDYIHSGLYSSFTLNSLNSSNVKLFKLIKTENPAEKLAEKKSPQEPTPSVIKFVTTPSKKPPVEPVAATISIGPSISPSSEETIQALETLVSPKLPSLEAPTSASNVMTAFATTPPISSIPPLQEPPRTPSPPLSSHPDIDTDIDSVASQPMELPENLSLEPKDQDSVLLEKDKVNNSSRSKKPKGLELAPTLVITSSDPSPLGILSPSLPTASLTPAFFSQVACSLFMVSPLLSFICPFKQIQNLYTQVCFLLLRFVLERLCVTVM
# In short: as §1
# ETV2 = target: T7, ETV2 (Homo sapiens, UniProt O00321 1-342)
# T7 sequence: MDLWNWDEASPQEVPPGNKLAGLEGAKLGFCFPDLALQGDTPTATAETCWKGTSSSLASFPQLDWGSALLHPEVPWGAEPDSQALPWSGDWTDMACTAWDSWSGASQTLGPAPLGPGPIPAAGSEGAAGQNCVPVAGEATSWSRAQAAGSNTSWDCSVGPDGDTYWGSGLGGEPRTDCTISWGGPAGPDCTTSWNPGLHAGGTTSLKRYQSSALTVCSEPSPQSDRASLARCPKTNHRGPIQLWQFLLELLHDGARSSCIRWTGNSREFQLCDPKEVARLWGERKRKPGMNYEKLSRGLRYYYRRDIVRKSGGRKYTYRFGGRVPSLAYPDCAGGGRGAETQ
# In short: as §1
# ETV1 = ETV1 (Homo sapiens, UniProt P50549 1-477)
# Chain of ETV1 (P50549 whole entry): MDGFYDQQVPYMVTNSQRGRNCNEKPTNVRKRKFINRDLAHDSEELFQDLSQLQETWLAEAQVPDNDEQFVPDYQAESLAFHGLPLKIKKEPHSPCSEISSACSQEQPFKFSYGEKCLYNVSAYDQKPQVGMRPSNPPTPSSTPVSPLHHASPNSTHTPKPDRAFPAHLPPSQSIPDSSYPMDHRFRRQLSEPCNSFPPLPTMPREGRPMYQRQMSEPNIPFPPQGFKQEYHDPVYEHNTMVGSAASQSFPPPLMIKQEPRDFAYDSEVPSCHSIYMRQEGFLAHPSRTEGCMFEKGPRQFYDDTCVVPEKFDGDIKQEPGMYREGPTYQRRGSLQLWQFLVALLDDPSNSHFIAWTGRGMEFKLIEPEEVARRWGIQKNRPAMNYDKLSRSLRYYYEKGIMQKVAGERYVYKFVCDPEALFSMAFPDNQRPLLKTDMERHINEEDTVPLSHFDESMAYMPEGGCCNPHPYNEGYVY
# In short: as §1
# ERF = target: T8, ERF (Homo sapiens, UniProt P50548 1-548)
# T8 sequence: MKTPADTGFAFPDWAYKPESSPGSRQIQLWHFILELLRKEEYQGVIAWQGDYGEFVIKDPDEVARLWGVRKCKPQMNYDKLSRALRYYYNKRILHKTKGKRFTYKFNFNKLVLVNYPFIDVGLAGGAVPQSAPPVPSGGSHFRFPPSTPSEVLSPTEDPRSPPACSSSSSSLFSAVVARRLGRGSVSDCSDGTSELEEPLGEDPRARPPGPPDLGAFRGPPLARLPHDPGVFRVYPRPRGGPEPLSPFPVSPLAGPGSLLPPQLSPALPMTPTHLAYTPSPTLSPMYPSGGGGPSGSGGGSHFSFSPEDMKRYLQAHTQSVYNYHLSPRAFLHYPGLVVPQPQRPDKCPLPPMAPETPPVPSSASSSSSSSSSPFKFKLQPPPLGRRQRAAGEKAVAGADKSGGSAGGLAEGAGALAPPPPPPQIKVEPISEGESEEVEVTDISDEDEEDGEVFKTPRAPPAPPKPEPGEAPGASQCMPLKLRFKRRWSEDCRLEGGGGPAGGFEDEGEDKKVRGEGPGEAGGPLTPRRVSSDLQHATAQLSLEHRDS
# In short: as §1
# ETV3L = target: T9, ETV3L (Homo sapiens, UniProt Q6ZN32 1-361)
# T9 sequence: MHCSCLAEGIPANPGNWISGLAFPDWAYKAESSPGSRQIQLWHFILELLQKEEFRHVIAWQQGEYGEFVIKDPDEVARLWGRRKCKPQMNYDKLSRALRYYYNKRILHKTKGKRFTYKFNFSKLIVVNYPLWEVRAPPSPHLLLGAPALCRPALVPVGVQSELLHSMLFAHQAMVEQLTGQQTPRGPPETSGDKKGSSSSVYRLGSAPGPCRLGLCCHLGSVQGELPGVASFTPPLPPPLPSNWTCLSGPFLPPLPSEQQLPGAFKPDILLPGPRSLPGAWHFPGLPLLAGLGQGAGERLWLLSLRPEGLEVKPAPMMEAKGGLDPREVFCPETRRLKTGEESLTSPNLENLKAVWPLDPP
# In short: as §1
# ETV3 = target: T10, ETV3 (Homo sapiens, UniProt P41162-2 1-143)
# T10 sequence: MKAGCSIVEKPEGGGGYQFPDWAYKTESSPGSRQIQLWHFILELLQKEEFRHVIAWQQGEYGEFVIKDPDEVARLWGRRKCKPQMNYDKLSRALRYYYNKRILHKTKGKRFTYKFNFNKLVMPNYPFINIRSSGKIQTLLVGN
# In short: as §1
# ETV6 = ETV6 (Homo sapiens, UniProt P41212 1-452)
# Chain of ETV6 (P41212 whole entry): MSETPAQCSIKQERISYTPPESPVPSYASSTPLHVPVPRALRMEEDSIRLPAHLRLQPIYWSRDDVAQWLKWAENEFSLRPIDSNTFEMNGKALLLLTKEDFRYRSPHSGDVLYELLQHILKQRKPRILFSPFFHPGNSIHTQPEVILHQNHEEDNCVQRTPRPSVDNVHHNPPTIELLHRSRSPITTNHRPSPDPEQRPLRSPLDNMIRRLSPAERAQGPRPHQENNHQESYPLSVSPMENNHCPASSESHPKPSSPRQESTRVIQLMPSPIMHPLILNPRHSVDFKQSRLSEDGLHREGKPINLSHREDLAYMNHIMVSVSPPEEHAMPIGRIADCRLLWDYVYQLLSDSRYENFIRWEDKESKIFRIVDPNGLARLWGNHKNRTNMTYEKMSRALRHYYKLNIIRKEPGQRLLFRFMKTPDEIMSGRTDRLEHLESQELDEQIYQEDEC
# In short: as §1
# ELK1 = target: T11, ELK1 (Homo sapiens, UniProt P19419 1-428)
# T11 sequence: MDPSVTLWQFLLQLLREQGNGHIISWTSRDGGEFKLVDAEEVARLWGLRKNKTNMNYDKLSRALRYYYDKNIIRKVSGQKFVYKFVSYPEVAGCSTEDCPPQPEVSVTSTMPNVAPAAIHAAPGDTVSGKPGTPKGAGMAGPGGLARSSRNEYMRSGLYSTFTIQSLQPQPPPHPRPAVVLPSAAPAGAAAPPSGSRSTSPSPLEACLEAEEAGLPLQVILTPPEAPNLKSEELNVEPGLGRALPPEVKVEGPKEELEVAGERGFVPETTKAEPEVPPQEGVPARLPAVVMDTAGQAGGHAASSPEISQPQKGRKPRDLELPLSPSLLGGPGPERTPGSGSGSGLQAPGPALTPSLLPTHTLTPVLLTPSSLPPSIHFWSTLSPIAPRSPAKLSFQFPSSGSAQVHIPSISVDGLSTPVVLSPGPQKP
# In short: as §1
# ETS2 = target: T12, ETS2 (Homo sapiens, UniProt P15036 1-469)
# T12 sequence: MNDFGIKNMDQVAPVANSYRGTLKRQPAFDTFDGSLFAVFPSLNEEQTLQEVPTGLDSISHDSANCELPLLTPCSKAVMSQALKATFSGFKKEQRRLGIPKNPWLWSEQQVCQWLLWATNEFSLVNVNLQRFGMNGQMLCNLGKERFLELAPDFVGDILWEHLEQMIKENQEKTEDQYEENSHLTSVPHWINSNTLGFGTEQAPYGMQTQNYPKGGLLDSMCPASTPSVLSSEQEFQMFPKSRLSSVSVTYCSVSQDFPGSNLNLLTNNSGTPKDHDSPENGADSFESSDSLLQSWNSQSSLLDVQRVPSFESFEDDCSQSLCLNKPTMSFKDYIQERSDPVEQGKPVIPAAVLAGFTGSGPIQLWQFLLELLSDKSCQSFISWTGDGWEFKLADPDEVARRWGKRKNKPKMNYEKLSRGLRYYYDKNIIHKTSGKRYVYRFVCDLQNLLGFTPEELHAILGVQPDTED
# In short: as §1
Sequence,binding signal (FLI1),binding signal (GABPA),binding signal (ERG),binding signal (ELF1),binding signal (EHF),binding signal (SPI1),binding signal (SPIB),binding signal (ELK3),binding signal (ELK4),binding signal (ETV2),binding signal (ETV1),binding signal (ERF),binding signal (ETV3L),binding signal (ETV3),binding signal (ETV6),binding signal (ELK1),binding signal (ETS2)
CCTGGC,"1.03 fold enrichment (6-mer frequency, TF over GST control)","1.1 fold enrichment (6-mer frequency, TF over GST control)","1.15 fold enrichment (6-mer frequency, TF over GST control)","1.07 fold enrichment (6-mer frequency, TF over GST control)","1.04 fold enrichment (6-mer frequency, TF over GST control)","1.05 fold enrichment (6-mer frequency, TF over GST control)","1.03 fold enrichment (6-mer frequency, TF over GST control)","1.06 fold enrichment (6-mer frequency, TF over GST control)","1.13 fold enrichment (6-mer frequency, TF over GST control)","1.27 fold enrichment (6-mer frequency, TF over GST control)","1.04 fold enrichment (6-mer frequency, TF over GST control)","1.03 fold enrichment (6-mer frequency, TF over GST control)","1.08 fold enrichment (6-mer frequency, TF over GST control)","1.01 fold enrichment (6-mer frequency, TF over GST control)","1.08 fold enrichment (6-mer frequency, TF over GST control)",,
GCATCT,"1.03 fold enrichment (6-mer frequency, TF over GST control)","1.03 fold enrichment (6-mer frequency, TF over GST control)",,"1.02 fold enrichment (6-mer frequency, TF over GST control)","1.06 fold enrichment (6-mer frequency, TF over GST control)",,"1.02 fold enrichment (6-mer frequency, TF over GST control)",,,"1 fold enrichment (6-mer frequency, TF over GST control)","1.09 fold enrichment (6-mer frequency, TF over GST control)","1.04 fold enrichment (6-mer frequency, TF over GST control)","1.05 fold enrichment (6-mer frequency, TF over GST control)",,"1.01 fold enrichment (6-mer frequency, TF over GST control)","1.02 fold enrichment (6-mer frequency, TF over GST control)","1.04 fold enrichment (6-mer frequency, TF over GST control)"
